The list is not random: actives were taken first. Their share in the collection is about 1.8%.
Exocytosis inh: lytic granule exocytosis inhibition | TALL-104 LAMP-1 surface exposure, flow cytometry; cells stimulated with thapsigargin and PMA | inhibition, % at 10 µM | 360,000 compounds, 0.66% hits;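 active = inhibition above about 55%, limit read from the data; inconclusive = no clear call, values can overlap the other calls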
Myeloid diff MLP: compounds promoting myeloid differentiation. ER-HoxA9 myeloid progenitors, lysozyme-GFP differentiation, flow cytometry. calls only at 10 µM. 360,000 compounds, 1% hits. AID 624256;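 active = normalized GFP-positive differentiation at or above the plate's own cutoff, the solvent-only control mean plus 3 SD; inconclusive = no clear call, values can overlap the other calls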;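 also: cells exposed to compound for four days before flow analysis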
ABCB6 inh 2: blocks the human ABCB6 transporter | Q9NP58 | K562-ABCB6 porphyrin accumulation, flow cytometry, 1 h; active compounds read low | fluorescence ratio to DMSO, % at 10 µM | 360,000 compounds, 0.19% hits | AID 602162;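 active = fluorescence ratio to DMSO below 75%, the collection mean minus 3 SD; inconclusive = too few cells collected in the well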;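 also: signal is porphyrin accumulated inside mitochondria; lower ratio means ABCB6 inhibition with less porphyrin fluorescence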
Target sequence (Q9NP58 whole entry, looked up): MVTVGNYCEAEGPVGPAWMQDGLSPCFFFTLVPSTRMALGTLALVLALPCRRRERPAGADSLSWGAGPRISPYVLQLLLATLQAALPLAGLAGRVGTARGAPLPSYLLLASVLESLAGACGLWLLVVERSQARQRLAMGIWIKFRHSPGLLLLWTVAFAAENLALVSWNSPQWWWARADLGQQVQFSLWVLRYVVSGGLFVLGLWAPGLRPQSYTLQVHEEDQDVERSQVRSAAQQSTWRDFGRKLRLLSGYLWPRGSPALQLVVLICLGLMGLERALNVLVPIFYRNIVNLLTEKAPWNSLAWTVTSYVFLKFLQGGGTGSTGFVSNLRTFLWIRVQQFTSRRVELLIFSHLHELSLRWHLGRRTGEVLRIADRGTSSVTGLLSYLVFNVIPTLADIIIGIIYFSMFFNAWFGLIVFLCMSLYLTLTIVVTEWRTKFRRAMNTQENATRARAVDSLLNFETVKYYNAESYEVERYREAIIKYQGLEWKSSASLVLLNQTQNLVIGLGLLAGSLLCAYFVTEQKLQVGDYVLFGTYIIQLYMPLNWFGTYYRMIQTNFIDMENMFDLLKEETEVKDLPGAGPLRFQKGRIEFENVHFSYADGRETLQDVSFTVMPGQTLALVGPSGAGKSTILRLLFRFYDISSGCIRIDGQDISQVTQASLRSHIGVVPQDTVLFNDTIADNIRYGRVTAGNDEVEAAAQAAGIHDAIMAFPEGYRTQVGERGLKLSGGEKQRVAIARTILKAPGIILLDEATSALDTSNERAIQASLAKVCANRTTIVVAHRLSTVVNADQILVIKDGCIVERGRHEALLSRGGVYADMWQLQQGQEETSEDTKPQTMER
Large screens that a line does not name were inactive; ! = not active in a repeat.

CC1(C)CC(=O)C=C(c2ccc(-c3ccc4[nH]ccc4c3)cc2)C1=O	Exocytosis inh 70
Cc1cc(C)c(C#N)c(N2CCN(Cc3ccc4c(c3)OCO4)CC2)n1	none
CCOc1c(Cl)cc(CNCC(O)c2ccccc2)cc1OC (centres undefined)	none
O=C(NCCc1ccccn1)c1c(-c2ccsc2)sc2ccccc12	Myeloid diff MLP active
NNc1ncnc2scc(-c3ccc(Cl)cc3)c12	Myeloid diff MLP active
O=c1oc(C2(O)CCCCC2)cc2ccc(-c3ccc4[nH]ccc4c3)cc12	none
Cc1cn([C@H]2C[C@H](O)[C@@H](CNCc3cnc(N4CCOCC4)s3)O2)c(=O)[nH]c1=O	none
O=C(Nc1ccc(Cl)cc1)Nc1ccc2c(c1)N1CCN=C1S2	Myeloid diff MLP active
COc1ccc(-c2cc(C(F)(F)F)n3ncc(C(=O)NCC4CCCO4)c3n2)cc1OC (centres undefined)	ABCB6 inh 2 64.0
c1ccc2c(c1)Cn1nnnc1-2	none
Cn1c(C(=O)NCCN2CCN(c3ccccc3F)CC2)cc2c(=O)n(C)c3ccccc3c21	Myeloid diff MLP active
COC(=O)c1ccccc1-c1c2ccc(=N)cc-2oc2cc(N)ccc12	Myeloid diff MLP active (no result: ABCB6 inh 2)
O=C(CN1CCN(c2ccc(F)cc2)CC1)c1ccc(O)cc1O	Myeloid diff MLP active
Cc1sc(C(C2C(=O)CC(C)(C)CC2=O)C2C(=O)CC(C)(C)CC2=O)cc1[N+](=O)[O-]	Exocytosis inh 73
O=C(O)c1ccc(NC2=C(Cl)C(=O)c3ccccc3C2=O)cc1	Exocytosis inh 70
CCC(C(=O)OC)n1cnc2c(nnn2-c2ccc(F)cc2)c1=O (centres undefined)	none
Cc1ccc(N2C(=O)C(CN3CCCCC3)C2c2ccccc2)cc1 (centres undefined)	none
CCN1CCc2c(sc(NC(=O)c3ccc(S(=O)(=O)N4CCCC4)cc3)c2C(=O)NC)C1	none
COc1ccc(NC(=O)CSc2n[nH]c(-c3ccco3)n2)cc1	Myeloid diff MLP active
CC1(C)Cc2c(ccc3ccccc23)/C(=C/C(=O)N2CCCCC2)N1	none
CCOC(=O)CC1c2nc3ccccc3cc2CN1C(=O)OCC (centres undefined)	none
CCCc1c(Cc2cccc(F)c2)ncn1Cc1cccc(-c2ccccc2)c1	Myeloid diff MLP active (no result: ABCB6 inh 2)
O=C(CSc1nnc(-c2ccccc2)c(-c2ccccc2)n1)NC1CCS(=O)(=O)C1 (centres undefined)	none
COc1cc(OC)c(OC)cc1CN(C)CC1CCCN(CCc2ccccc2F)C1 (centres undefined)	none
CN(C)S(=O)(=O)c1cccc(NC(=O)COC(=O)c2ccc3ccccc3n2)c1	none
COc1ccc(C(C)NCCC(c2ccc(OC(C)C)cc2)c2ccccc2OC)cc1 (centres undefined)	Myeloid diff MLP active
CCCCCC1=C(C(=O)OC)C(C(=O)OCC)N(S(=O)(=O)C(F)(F)F)c2ccccc21 (centres undefined)	none
O=[N+]([O-])c1cnc(Sc2ccncn2)s1	Exocytosis inh 61, Myeloid diff MLP inconclusive
O=C(CN1C(=O)c2cccc3cccc(c23)C1=O)N1CCCCCC1	ABCB6 inh 2 63
CCCNC(=O)C1(C)CCCN(C(=O)c2cccc(C#N)c2)C1 (centres undefined)	none
COc1ccc(-n2nnnc2SCC(=O)NNC(=O)c2ccc([N+](=O)[O-])cc2)cc1	ABCB6 inh 2 69
CN(c1ccccc1)S(=O)(=O)c1cccc(NC(=O)CN2C(=O)NC3(CCCC3)C2=O)c1	none
CCn1cc(C(=O)N(CCC(C)C)c2c(N)n(Cc3ccccc3)c(=O)[nH]c2=O)c(=O)c2ccc(C)nc21	none
COc1ccc(CNC(=O)CSc2nnc3nc(C)cc(C)n23)cc1OC	Myeloid diff MLP active
N=C1c2ccccc2CN1NC(=O)CC12CC3CC(CC(C3)C1)C2	Myeloid diff MLP active
CCOc1ccccc1N(CC(=O)Nc1cc(OC)ccc1OC)S(=O)(=O)c1ccccc1	none
CC(C)NC(=S)N/N=C/c1c[nH]c2ccccc12	none
COc1cccc(CCNS(=O)(=O)CCNC(=O)c2cccc(OC)c2)c1	none
O=C(Nc1ncccc1O)c1ccc(Cl)c(S(=O)(=O)N2CCCC2)c1	none
CC(CCOS(N)(=O)=O)c1ccccc1 (centres undefined)	none
Cc1nc([N+](=O)[O-])c(C(=O)OCc2cccc(Br)c2)n1C	none
Cc1ccc(S(=O)(=O)N2CCN(CC(=O)N3CCOCC3)CC2)cc1	none
COc1cc2c(oc(=O)c3cc(C)cc(OC)c32)c2c(C3OC(C)C(O)C(C)(O)C3O)ccc(O)c12 (centres undefined)	none (no result: Myeloid diff MLP)
CCN(CC)CCOC(=O)c1ccc(N/C=C(/C#N)c2nc(-c3ccc4c(c3)OCO4)cs2)cc1	none
COc1cc2c(CCNC(C)=O)c[nH]c2cc1Cl	none
CCN(CC)C(=O)Cn1cc([N+](=O)[O-])cc1[N+](=O)[O-]	none
COc1ccc(S(=O)(=O)N2CCOCC2)cc1NC(=O)Cc1coc2cc(C)c(C)cc12	none
COc1ccc(CC(=O)NCCc2ccc(S(N)(=O)=O)cc2)cc1	none
COc1ccccc1C(=O)COC(=O)C1CCN(S(=O)(=O)c2ccccc2)CC1	none
C=CCn1c(SCc2ccc(C#N)cc2)nnc1-c1ccc(C)cc1	none
Cc1oc2c(c1C(=O)c1ccc(Cl)cc1)C(=O)C(=O)c1ccccc1-2	Exocytosis inh 104.0, Myeloid diff MLP inconclusive
COc1ccc2cc3cc(C(=O)N4CCCCCC4)oc3nc2c1	none
CCCCCCCCN1C(=O)[C@H](CC(=O)NCCCOC)C[C@@]2(C(=O)OC)CC(C)(C)CC=C12	none (no result: ABCB6 inh 2)
O=C(NCc1ccccc1CN1CCCC1)C1CCN(C(=O)c2ccc(Cl)cc2)CC1	none
CC1=C/C(=C\C=C(C#N)C#N)N(C)c2ccccc21	Myeloid diff MLP active
O=C(O)c1cccc2c1C(=O)c1ccccc1-2	none
Nc1cc2c(cc1N)-c1ccccc1C2	Myeloid diff MLP active
CC1=NN(C(=O)COc2ccccc2C)C(O)(c2ccc(Cl)cc2)C1 (centres undefined)	none
O=C1NC[C@H](CCCCN2C[C@H](Cc3ccc(O)cc3)N(CCc3ccc(O)cc3)C(=O)C2=O)N(CCc2ccccc2)C1=O	none
CC1CC(NC(=O)c2c(O)nc3ccccn3c2=O)CC(C)(C)C1 (centres undefined)	none (no result: Myeloid diff MLP)
Cc1c(NC(=S)/C=C2\N(C)c3ccccc3C2(C)C)c(=O)n(-c2ccccc2)n1C	Myeloid diff MLP active
Cc1ccc(NC(=S)NCC23C=CC(O2)C2C(=O)N(c4ccc(C)cc4)C(=O)C23)cc1 (centres undefined)	none
COc1ccc(N2CCN(C(=O)c3cc([N+](=O)[O-])ccc3N3CCN(CCO)CC3)CC2)cc1	none
CCOc1ccc(C(=O)O[C@H]2[C@H](Cc3ccccc3)NS(=O)(=O)[C@H]3C[C@@H]4C=C[C@]23O4)cc1	Myeloid diff MLP active
Cc1cc(C)c2nc3sc(=Cc4ccc(-c5ccccc5C(=O)O)o4)c(=O)n3c2c1	none
Cc1ccc(S(=O)(=O)Nc2ccccc2F)cc1C(=O)OC(C)C(=O)N1CCOCC1 (centres undefined)	none
CC(=O)c1cccc(N(C(=O)CNC(=O)c2ccco2)C(C(=O)NC2CCCC2)c2ccncc2)c1 (centres undefined)	Myeloid diff MLP inconclusive
CSc1nnc(CNS(=O)(=O)c2ccc(Br)cc2)n1C	none
Cc1ccc(-c2csc3nnc(SCC(=O)NCc4ccc5c(c4)OCO5)n23)cc1	none
COc1ccc(CCN2C(=O)CC(NNc3ccc([N+](=O)[O-])cc3)C2=O)cc1OC (centres undefined)	Myeloid diff MLP active
O=C(CSc1nnnn1-c1ccccc1)NCc1cccs1	Myeloid diff MLP active
O=S(=O)(NCCc1csc(-c2cccnc2)n1)c1ccc2c(c1)OCCO2	Myeloid diff MLP active
COc1ccccc1CNC(=O)c1cccc(N(C)C)c1	none

Screens as filed in PubChem.
